Test systems include DU-145 prostate; K-562 leukemia; MALME-3M melanoma; RXF 393 renal; SF-295 CNS; SF-539 CNS; UACC-257 melanoma; M14 melanoma; MDA-MB-231 breast; SF-268 CNS.
Common to all, as to test: NCI-60 one-dose screen, 48 h (100 = growth as untreated, 0 = no growth, -100 = all killed)
Details in all cases: 10 µM

The structures appear in SMILES notation. About 83,000 compounds went through this panel and 20% of them were active in at least one assay; those are over-represented in the sample as a whole.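 Results are percent growth after 48 hours of single-concentration exposure. 100 means growth as in untreated cells, lower positive values show inhibition; negative values down to -100 show cell death.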 A number with no mark means an inactive call. The source made the active and inactive calls. How the source made its calls: active means growth percent below 10; inactive means the rest.

Regarding `COc1ccccc1C1OC2=Nc3cc(C)c(C)cc3NC2C1=O` (centres undefined), the growth in the assay with DU-145 prostate was 88%; in the assay on K-562 leukemia, 97.7%; with MALME-3M melanoma, 80.2%; with RXF 393 renal, 78.3%; with SF-295 CNS it was 74.8%; in the assay with SF-539 CNS, 91%. The growth in the assay with UACC-257 melanoma was 104%; with M14 melanoma, 84.2%.
As to `Cc1ccc(C)n1-c1ccsc1C(=O)NNC(=O)CCl`, the growth was 105% with DU-145 prostate; 96.3% in the assay with K-562 leukemia; 86.7% in the assay on MALME-3M melanoma; 101% in the assay on RXF 393 renal; 103% with SF-295 CNS; 101% in the assay with SF-539 CNS. The growth was 91.3% with UACC-257 melanoma and 77.8% in the assay with M14 melanoma.
Consider `CCc1nc(N)nc(N)c1-c1ccc(Cl)cc1`, for which the growth in the assay with DU-145 prostate was 55.4%; in the assay on K-562 leukemia it was 20.3%; with MDA-MB-231 breast, 69.9%; with RXF 393 renal, 71.6%; in the assay with SF-268 CNS, 49.2%; with SF-295 CNS it was 37.5%. The growth was 72.4% with UACC-257 melanoma and 40.9% in the assay on M14 melanoma.
With `C/C(O)=C(\C=N\C(N)=S)C(=O)Nc1ccccc1`, the growth in the assay on DU-145 prostate is 109%; in the assay with K-562 leukemia, 107%; in the assay on MDA-MB-231 breast it was 92.2%; in the assay with RXF 393 renal, 107%; with SF-268 CNS, 101%; in the assay with SF-295 CNS it was 110%. The growth was 114% in the assay with SF-539 CNS, 97.7% in the assay with UACC-257 melanoma and 105% in the assay with M14 melanoma.
For `CC1C(=O)c2ccccc2CC1C(=O)O` (centres undefined), the growth with DU-145 prostate was 135%; in the assay with K-562 leukemia, 103%; with MDA-MB-231 breast, 109%; in the assay on RXF 393 renal, 120%; in the assay with SF-268 CNS, 130%; with SF-539 CNS, 101%. Further, the results for the growth in the assay with UACC-257 melanoma and in the assay on M14 melanoma were 92.8% and 113%, respectively.
As to `CC(C)NC(=O)OCc1c(COC(=O)NC(C)C)c(-c2ccc(Cl)c(Cl)c2)n2c1SCC2`, the growth in the assay with DU-145 prostate is 41.6%; in the assay on K-562 leukemia, 34.1%; in the assay on MALME-3M melanoma it was 62.9%; in the assay with RXF 393 renal, 6.56% (active); in the assay on SF-295 CNS it was 27.3%; with SF-539 CNS, 32%. Besides, the growth with UACC-257 melanoma was 32.3%.
Consider `O=[N+]([O-])c1cccc2nsnc12`, for which the growth in the assay with DU-145 prostate was 114%; in the assay with K-562 leukemia it was 111%; in the assay with MDA-MB-231 breast, 112%; in the assay with RXF 393 renal, 118%; in the assay with SF-268 CNS, 101%; with SF-539 CNS, 108%. Moreover, the growth in the assay on UACC-257 melanoma is 87.8%; with M14 melanoma, 101%.
For the compound `CC(=O)NC(N)=S`, the growth with DU-145 prostate was 107%; in the assay on K-562 leukemia, 121%; in the assay on MDA-MB-231 breast it was 115%; in the assay with RXF 393 renal, 105%; with SF-268 CNS, 110%; in the assay with SF-295 CNS, 101%. Also, the growth was 107% with SF-539 CNS, 101% in the assay on UACC-257 melanoma and 127% in the assay on M14 melanoma.
As to `CCNc1nc2c(cnn2C)c(=O)[nH]1`, the growth was 113% in the assay with DU-145 prostate; 98.2% in the assay with K-562 leukemia; 110% in the assay with MDA-MB-231 breast; 94.6% in the assay with RXF 393 renal; 104% in the assay on SF-268 CNS; 103% in the assay with SF-295 CNS. Moreover, the growth with SF-539 CNS is 104%; in the assay on UACC-257 melanoma it was 115%; with M14 melanoma, 99.3%.
`CNC(=S)NC(C)(C)C`: the growth in the assay with DU-145 prostate was 108%; in the assay with K-562 leukemia it was 103%; in the assay on MALME-3M melanoma, 97.1%; with RXF 393 renal, 112%; in the assay with SF-295 CNS it was 104%; in the assay on SF-539 CNS, 99.9%. Besides, in the assay on UACC-257 melanoma, the growth was 92.7%.
For `OCCN(CCO)C(=S)S`, the growth in the assay with DU-145 prostate was 111%; with K-562 leukemia it was 111%; with MALME-3M melanoma, 95.1%; in the assay on RXF 393 renal, 113%; in the assay with SF-295 CNS, 101%; with SF-539 CNS, 106%. In addition, in the assay on UACC-257 melanoma, the growth was 79.6%.
In the case of `CSc1[nH]c(=O)ncc1F`, the growth was 106% in the assay with DU-145 prostate; 111% with K-562 leukemia; 97.8% in the assay with MALME-3M melanoma; 105% with RXF 393 renal; 97.4% in the assay on SF-295 CNS; 95.7% in the assay on SF-539 CNS. Further, the growth in the assay on UACC-257 melanoma is 72.8%; in the assay on M14 melanoma, 103%.
On to `C[C@]12CC[C@@H]3c4ccc(OCC(=O)O)cc4CC[C@H]3[C@@H]1CCC2=O`, for which the growth with DU-145 prostate is 109%; in the assay with K-562 leukemia it was 78.7%; in the assay with MDA-MB-231 breast, 101%; with RXF 393 renal, 115%; with SF-268 CNS it was 91%; in the assay with SF-295 CNS, 111%. Further, the growth in the assay with SF-539 CNS was 97.5%; with UACC-257 melanoma, 93.4%; in the assay with M14 melanoma, 97.2%.
As to `Cc1cc(OCCO)cc(C)c1Cl`, the growth was 117% in the assay with DU-145 prostate; 118% in the assay on K-562 leukemia; 114% in the assay on MDA-MB-231 breast; 134% in the assay on RXF 393 renal; 109% in the assay with SF-268 CNS; 130% in the assay on SF-295 CNS. Moreover, the growth was 111% in the assay with SF-539 CNS, 110% with UACC-257 melanoma and 112% in the assay with M14 melanoma.
As for `CCCCCCCO`, the growth was 114% in the assay on DU-145 prostate; 106% in the assay on K-562 leukemia; 104% in the assay on MDA-MB-231 breast; 97.3% with RXF 393 renal; 125% in the assay with SF-268 CNS; 89.5% in the assay on SF-539 CNS. The growth in the assay with UACC-257 melanoma is 93.5%; in the assay with M14 melanoma, 98.5%.
As for `O=S(=O)(O)c1ccc(Cl)c(Cl)c1`, the growth in the assay with DU-145 prostate was 120%; in the assay with K-562 leukemia, 105%; in the assay with MDA-MB-231 breast it was 108%; with RXF 393 renal, 132%; in the assay with SF-268 CNS, 113%; in the assay with SF-295 CNS, 112%. The growth in the assay on SF-539 CNS is 107%; in the assay with UACC-257 melanoma it was 124%; in the assay on M14 melanoma, 101%.
Regarding `Nc1ncnc2c1nc(N)n2C1OC(CO)C(O)C1O` (centres undefined), the growth was -21.8% (active) in the assay on DU-145 prostate; 19.3% with K-562 leukemia; -16.9% (active) in the assay on MDA-MB-231 breast; -59.6% (active) in the assay on RXF 393 renal; -57.8% (active) with SF-268 CNS; -70.2% (active) with SF-295 CNS. Besides, the growth in the assay with SF-539 CNS is -94.4% (active); in the assay with UACC-257 melanoma, -56.6% (active).

These data come from PubChem BioAssay (NCI).
